# From PubChem BioAssay
# Active and inactive are the calls of the source.
# Columns and labels:
# [1] = optical density shifts of acrAB sulA E. coli – strain DRC41, OD650, 48 h, E. coli filamentation inducer project, primary screen (AID 1152); details: higher = more signal, called active from +8 up or from −8 down;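 note: E. coli MC1000 strain DRC41 lacking acrAB efflux pump and sulA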
# [2] = probe aLefty1 binding on compound microarray – biochemical, small-molecule microarray, 635/667 nm fluorescence, primary screen (AID 1153); details: higher = more signal;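 note: score merges spot fluorescence with signal-to-noise ratio from the scanned slide images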
# [3] = plasmodial surface anion channel blockers, osmotic lysis – cell-based, P. falciparum Indochina, OD700, 1 h, primary screen (AID 1154); details: P. falciparum Indochina infected RBC osmotic lysis, higher = more signal, called active from +8 up or from −8 down
# [4] = plasmodial surface anion channel blockers, osmotic lysis – cell-based, P. falciparum Indochina, OD700, 2 h, primary screen (AID 1155);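 note: lysis reports solute entry through the parasite surface anion channel PSAC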; details: P. falciparum Indochina infected erythrocytes, higher = more signal, called active from +8 up or from −8 down
# [5] = changes in parasitized red cell lysis, either direction – P. falciparum Indochina, OD700, 3 h, PSAC antagonist project, primary screen (AID 1156); details: P. falciparum-infected erythrocytes, osmotic lysis, higher = more signal, called active from +8 up or from −8 down
# [6] = plasmodial surface anion channel blockers, osmotic lysis – cell-based, P. falciparum Indochina, OD700, 18 h, primary screen (AID 1157); details: P. falciparum Indochina infected erythrocytes, osmotic lysis OD700, 18 h; higher = more signal, called active from +8 up or from −8 down
# [7] = S6 kinase pathway phospho-S6 level changes – cell-based, A549, cytoblot, luminescence, serum-stimulated, primary screen (AID 1158); details: 5 h, higher = more signal;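 note: serum-stimulated A549 lung adenocarcinoma cells; signal is phosphorylated S6 detected by cytoblot immunostaining with HRP secondary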
# [8] = biological target: NADPH oxidase 2 (Homo sapiens) (UniProt P04839); experiment: compounds shifting NOX2 Amplex Red fluorescence – cell-based, HEK293-NOX2, PMA-stimulated, NOX inhibitor project, primary screen (AID 1159); details: 45 min, higher = more signal, called active from +8 up or from −8 down; note: test concentration not given here
# [9] = biological target: NADPH oxidase 4 (Homo sapiens) (UniProt Q9NPH5); experiment: compounds shifting NOX4 Amplex Red fluorescence – cell-based, HEK293-NOX4, tetracycline-induced, NOX inhibitor project, primary screen (AID 1160); details: HEK293-NOX4, Amplex Red H2O2 fluorescence, 45 min; higher = more signal, called active from +8 up or from −8 down
# [10] = biological target: NADPH oxidase 5 (Homo sapiens) (UniProt Q96PH1); experiment: compounds shifting NOX5 Amplex Red fluorescence – cell-based, HEK293-NOX5, NOX inhibitor project, primary screen (AID 1161); details: HEK293-NOX5, ionomycin, 45 min, higher = more signal
# Sequence of NADPH oxidase 5 (Homo sapiens) (Q96PH1 whole entry, looked up): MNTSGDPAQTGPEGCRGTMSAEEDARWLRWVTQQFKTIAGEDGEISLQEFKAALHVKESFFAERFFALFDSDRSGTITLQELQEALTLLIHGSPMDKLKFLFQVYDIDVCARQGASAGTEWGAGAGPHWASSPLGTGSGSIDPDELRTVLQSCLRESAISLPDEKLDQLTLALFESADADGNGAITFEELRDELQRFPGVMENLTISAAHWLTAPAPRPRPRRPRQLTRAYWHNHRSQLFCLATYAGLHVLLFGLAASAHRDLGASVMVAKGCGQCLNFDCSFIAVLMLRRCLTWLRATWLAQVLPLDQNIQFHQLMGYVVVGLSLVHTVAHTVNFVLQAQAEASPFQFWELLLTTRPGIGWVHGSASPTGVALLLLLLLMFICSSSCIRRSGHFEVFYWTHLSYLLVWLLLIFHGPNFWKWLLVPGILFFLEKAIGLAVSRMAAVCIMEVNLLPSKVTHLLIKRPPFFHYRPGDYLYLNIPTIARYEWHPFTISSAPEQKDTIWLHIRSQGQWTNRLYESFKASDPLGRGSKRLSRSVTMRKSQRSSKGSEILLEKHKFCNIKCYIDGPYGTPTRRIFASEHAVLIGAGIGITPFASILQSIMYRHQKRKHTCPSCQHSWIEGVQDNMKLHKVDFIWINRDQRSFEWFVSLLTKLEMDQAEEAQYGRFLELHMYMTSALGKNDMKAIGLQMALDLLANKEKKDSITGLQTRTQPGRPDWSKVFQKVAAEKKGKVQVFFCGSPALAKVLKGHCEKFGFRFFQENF
# Sequence of NADPH oxidase 2 (Homo sapiens) (P04839 whole entry, looked up): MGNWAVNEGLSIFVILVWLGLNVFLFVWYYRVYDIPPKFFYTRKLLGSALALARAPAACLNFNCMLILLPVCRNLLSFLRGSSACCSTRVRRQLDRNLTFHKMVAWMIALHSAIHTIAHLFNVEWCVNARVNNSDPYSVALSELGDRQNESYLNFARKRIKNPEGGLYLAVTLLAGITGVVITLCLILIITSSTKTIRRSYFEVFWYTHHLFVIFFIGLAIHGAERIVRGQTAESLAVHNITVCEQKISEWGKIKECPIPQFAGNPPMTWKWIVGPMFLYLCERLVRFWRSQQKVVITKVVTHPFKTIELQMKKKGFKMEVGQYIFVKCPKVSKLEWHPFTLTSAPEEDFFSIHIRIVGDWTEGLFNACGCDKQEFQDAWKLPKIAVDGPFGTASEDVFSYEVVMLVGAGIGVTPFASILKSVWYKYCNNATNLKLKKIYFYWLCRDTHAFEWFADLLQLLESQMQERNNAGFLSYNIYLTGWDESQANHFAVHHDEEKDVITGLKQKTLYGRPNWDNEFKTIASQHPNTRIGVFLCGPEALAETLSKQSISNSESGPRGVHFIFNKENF
# Sequence of NADPH oxidase 4 (Homo sapiens) (Q9NPH5 whole entry, looked up): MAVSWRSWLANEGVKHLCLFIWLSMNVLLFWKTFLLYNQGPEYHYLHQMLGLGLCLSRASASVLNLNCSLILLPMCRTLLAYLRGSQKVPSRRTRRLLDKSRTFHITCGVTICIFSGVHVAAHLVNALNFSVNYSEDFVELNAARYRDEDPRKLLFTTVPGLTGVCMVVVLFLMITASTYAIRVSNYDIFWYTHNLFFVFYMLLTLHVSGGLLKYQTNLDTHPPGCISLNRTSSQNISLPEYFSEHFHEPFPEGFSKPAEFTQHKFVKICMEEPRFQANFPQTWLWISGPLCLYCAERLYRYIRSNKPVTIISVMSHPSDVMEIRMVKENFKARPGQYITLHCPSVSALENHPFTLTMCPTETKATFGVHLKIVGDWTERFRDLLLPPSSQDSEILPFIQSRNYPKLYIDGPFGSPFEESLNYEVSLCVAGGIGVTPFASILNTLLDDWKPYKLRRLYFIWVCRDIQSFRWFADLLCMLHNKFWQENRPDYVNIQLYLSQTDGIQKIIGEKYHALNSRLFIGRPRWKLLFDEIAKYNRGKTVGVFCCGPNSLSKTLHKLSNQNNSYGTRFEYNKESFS
Compound,z-score [1],composite z-score [2],z-score [3],z-score [4],z-score [5],z-score [6],z-score [7],z-score [8],z-score [9],z-score [10]
C=CC[C@]1(C(=O)NCC(O)CO)N=C(c2ccc(OCCCO)cc2)O[C@H]1c1ccccc1CN=[N+]=[N-] (stereo not given in full),0.0715 (inactive),0.104,15.7 (active),1.44 (inactive),4.83 (inactive),0.839 (inactive),-0.99,0.871 (inactive),0.0808 (inactive),-0.704
COC(=O)[C@@]1(Cc2ccc(F)cc2)[C@H]2c3cc(C(=O)N4CCCC4)n(CCc4c[nH]c5cc(F)ccc45)c3C[C@H]2CN1C(=O)c1ccccc1,-1.22 (inactive),0.429,1.76 (inactive),0.456 (inactive),1.86 (inactive),0.984 (inactive),0.593,0.361 (inactive),1.9 (inactive),2.01
COC(=O)[C@H](Cc1ccccc1)N1CC(C)(OC)O[C@@H](Cc2ccccc2)[C@H]1/C=C/C1CC1 (stereo not given in full),0.286 (inactive),-0.147,1.92 (inactive),0.0937 (inactive),-0.774 (inactive),0.281 (inactive),-0.105,-4.36 (inactive),-0.147 (inactive),-0.141
O=C1C2C=CC(C(O)c3ccccn3)N(Nc3ccc([N+](=O)[O-])cc3)C2C(=O)N1c1ccccc1 (stereo not given),-1.5 (inactive),0.0768,4.59 (inactive),1.04 (inactive),0.809 (inactive),0.509 (inactive),-0.967,-0.261 (inactive),-1.7 (inactive),-1.62
CCN1C(=O)C2CC(=O)C3C(CN(S(=O)(=O)c4ccc(C)cc4)C3c3ccc(C)cc3)C2C1=O (stereo not given),0.344 (inactive),-0.0967,1.04 (inactive),0.804 (inactive),0.135 (inactive),0.609 (inactive),-0.0511,-0.374 (inactive),-0.0929 (inactive),-0.525
COC(=O)[C@@]1(Cc2ccc(F)cc2)[C@H]2c3cc(C(=O)N(C)C)n(Cc4ccc(C(F)(F)F)nc4)c3C[C@H]2CN1C(=O)c1ccccc1,-1 (inactive),0.589,1.93 (inactive),0.844 (inactive),0.893 (inactive),0.987 (inactive),-0.0002,0.267 (inactive),0.32 (inactive),0.568
COc1ccc(C(O)C2C=CC3C(=O)N(C)C(=O)C3N2Nc2ccccc2)cc1 (stereo not given),-0.485 (inactive),0.211,0.929 (inactive),0.865 (inactive),0.213 (inactive),0.973 (inactive),-0.423,-1.26 (inactive),-2.67 (inactive),-1.96
C=CC[C@]1(C(N)=O)N=C(c2ccc(OCCCO)cc2)O[C@H]1c1ccccc1N=[N+]=[N-],2.21 (inactive),0.408,33.4 (active),30.8 (active),2.17 (inactive),9.7 (active),-0.0547,-1.77 (inactive),0.627 (inactive),0.189
CC[C@@H]1C=C(C(=O)O)[C@H](c2cccc(Cl)c2)N1S(=O)(=O)c1ccc(C)cc1,-1.23 (inactive),0.0043,0.522 (inactive),0.229 (inactive),-0.0699 (inactive),0.29 (inactive),-0.861,0.416 (inactive),0.185 (inactive),0.272
CCCCC=C[C@@H](NC(=O)C(C)(C)C)c1ccccc1,-2.16 (inactive),0.181,2.28 (inactive),1.43 (inactive),-1.46 (inactive),1.45 (inactive),-0.553,-0.312 (inactive),-2.16 (inactive),1.63
Cc1ccc(S[C@]2(C(=O)NCCN3CCOCC3)CC(=O)N(C(C)C)[C@@H]2c2ccc(CO)cc2I)cc1,3.66 (inactive),0.11,7.56 (inactive),0.308 (inactive),0.651 (inactive),-0.511 (inactive),1.86,-0.491 (inactive),-1.24 (inactive),1.07
OCCCc1cc[n+](Cc2cc3c(cc2Br)OCO3)cc1,0.855 (inactive),0.0191,-0.103 (inactive),0.0608 (inactive),-0.895 (inactive),-0.237 (inactive),-0.132,-0.0452 (inactive),0.27 (inactive),-0.112
CC(C)(C)OC(=O)CC[C@@]1(C(=O)N2CCOCC2)N=C(c2ccc(OCCCO)cc2)O[C@@H]1c1ccccc1CN=[N+]=[N-],0.409 (inactive),0.85,27 (active),14.9 (active),-0.762 (inactive),1.11 (inactive),-0.449,0.825 (inactive),2.1 (inactive),2.05
